From PubChem
Rows were chosen to be rich in hits. Some 0.72% of all compounds tested hit in one or more screens of this group.
PKA-R2B act – PKA-R2B complex activation; P22694+P31323; PKA-R2B holoenzyme dissociation, Cy5-IP20 fluorescence polarization; R2B truncated from residue 108, S112A mutant; 0% DMSO only, 100% 113 µM cGMP; activation, % at 11.4 µM; actives 0.079% (n = 340,000);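 active = activation above a cutoff set at the mean over all compounds plus 3 SD, cut at about 18% in these data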;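 note: higher means more holoenzyme dissociation and a rise in polarization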
Target sequence (P31323 whole entry, looked up, other chains not shown, the tested form may be a part): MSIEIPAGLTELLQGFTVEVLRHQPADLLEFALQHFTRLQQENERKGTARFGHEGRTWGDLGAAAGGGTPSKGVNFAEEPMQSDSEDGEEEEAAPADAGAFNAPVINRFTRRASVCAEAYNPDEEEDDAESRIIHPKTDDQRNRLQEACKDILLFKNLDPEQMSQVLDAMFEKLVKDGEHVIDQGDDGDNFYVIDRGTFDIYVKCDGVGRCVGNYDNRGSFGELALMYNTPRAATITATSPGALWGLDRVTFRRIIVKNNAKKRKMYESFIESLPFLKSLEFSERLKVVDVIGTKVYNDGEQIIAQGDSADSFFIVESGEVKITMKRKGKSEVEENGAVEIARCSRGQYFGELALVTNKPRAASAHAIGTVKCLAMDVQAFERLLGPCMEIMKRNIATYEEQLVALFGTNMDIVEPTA
PolyA inhibitor – inhibitors of polyadenylation in S. cerevisiae; S. cerevisiae SKY197-pL101 polyadenylation reporter, beta-gal luminescence; efflux-impaired pdr1/pdr3 knockout yeast; score 100 = 6 SD above DMSO; activity score, % at 12 µM; actives 0.02% (n = 300,000);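 active = lowest replicate activity score at least 50, where 100 means six control SD above control mean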;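 note: yeast exposed to compound for 9 h at 30 °C; higher score means more reporter readthrough which indicates perturbed polyadenylation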
Neddyl block – inhibitors of human cullin neddylation; TR-FRET cullin neddylation, biochemical; calls only at 25 µM; actives 0.58% (n = 360,000); AID 651699; P61081+Q13564; in the data active = inhibition above about 36%
PKA-R1A activ – PKA-R1A complex activation; P00514+P68181; actives 0.083% (n = 340,000); activation, % at 11.4 µM; PKA-R1A dissociation, Cy5-IP20 fluorescence polarization; scaled: DMSO 0%, 113 µM cGMP 100%;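 active = percent activation above the mean of all tested compounds plus 3 SD, cut at about 19% in these data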;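 note: higher means more PKAc released from R1A so a rise in polarization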
An asterisk follows results filed as active; i = inactive; . = not tested or not shown; + = active, no number.

SMILES | PKA-R2B act | PolyA inhibitor | Neddyl block | PKA-R1A activ
Cc1cc(C(=O)COC(=O)COc2ccc(C#N)cc2)c(C)n1C1CC1 | 0 | 21 | i | -8
COc1cccc(/C=C/C(=O)OCC(=O)N2c3ccccc3CC2C)c1OC (stereo not given) | -4 | . | + | 1
O=C(CSC1=NCCS1)NC(NC(=O)CSC1=NCCS1)c1ccccc1 | 0 | 0 | i | -8
CCOC(=O)c1cn2nc(Oc3ccccc3)ccc2n1 | . | 5 | i | .
Cc1cccc(C)c1-n1nnnc1-c1nc2ccccc2[nH]c1=O | . | . | i | .
CCOc1ccc(S(=O)(=O)N2CCOCC2)cc1NC(=O)c1ccc(N2CCCC2=O)cc1 | 0 | -13 | i | 5
CCOc1ccc(C2C(C#N)=C(N)Oc3nc[nH]c(=O)c32)cc1 (stereo not given) | -16 | 17 | i | 1
CN(CC(=O)Nc1cccc(F)c1)C(=O)c1cc(-c2ccco2)nc2ccccc12 | -6 | -7 | + | -7
CCN(CC(=O)NC(C)(C)C)C(=O)CN1c2cccc3cccc(c23)S1(=O)=O | 2 | -19 | + | 6
O=C1CCC(CCC(=O)N2CCCC(C(=O)c3ccc4c5c(cccc35)CC4)C2)=NN1 (stereo not given) | -10 | -7 | i | -9
CN(C)c1ccc(-c2nc3ccccc3c(=O)[nH]2)cc1 | 2 | -19 | + | 4
COc1ccc(Cl)cc1-c1nc(SCC(=O)N(C)C2CCS(=O)(=O)C2)n[nH]1 (stereo not given) | 18 | . | i | 3
Cc1cc(=O)oc2cc(OCC(=O)N(C)C3CCS(=O)(=O)C3)c(Cl)cc12 (stereo not given) | 6 | -1 | i | 9
CCN(c1cccc(C)c1)S(=O)(=O)c1ccc2c3c(cccc13)C(=O)N2 | 2 | -15 | i | -11
COC1=CC(=O)CC(C)C12Oc1c(Cl)c(OC)cc(OC)c1C2=O (stereo not given) | 2 | 28 | i | -7
CCOC(=O)COc1ccccc1/C=N\NC(=O)c1cc2c(ccc3ccccc32)o1 | -6 | 10 | + | -12
N#Cc1c(-c2cccc(Br)c2)cc(-c2ccco2)[nH]c1=O | -5 | -2 | . | -4
O=C(c1coc(=O)c(Br)c1)N1CCC(C(O)(c2ccccc2)c2ccccc2)CC1 | -3 | 5 | + | 4
N=c1c(C(=O)NCc2ccc(F)cc2)cc2c(=O)n3ccccc3nc2n1Cc1ccco1 | 4 | 11 | + | -4
CCOC(=O)C1CCc2c(ccc3ccccc23)N1CCC#N (stereo not given) | 5 | . | + | 3
Cc1cccc(N(Cc2ccccc2)C(=O)CSC(C)C(=O)Nc2cc(C)on2)c1 (stereo not given) | -20 | 6 | i | -4
COc1cc2ccccc2cc1C(=O)Nc1sc2c(c1C(N)=O)CCN(C(C)C)C2 | 1 | -13 | + | -3
O=C(OCC(=O)N1CCc2ccccc21)c1ccccc1[N+](=O)[O-] | -8 | . | i | -2
COCC(C)NC(=O)c1cc2c(ccc3ccccc32)oc1=O (stereo not given) | -1 | -21 | . | 3
CCN(CC)CCOC(=O)c1ccc(N/C=C(/C#N)c2nc(-c3cccc(OC)c3)cs2)cc1 | . | -10 | i | .
SMILES | PKA-R2B act | PolyA inhibitor | Neddyl block | PKA-R1A activ
c1ccc(CSC2=NNC(c3ccccn3)S2)cc1 (stereo not given) | -2 | -8 | + | 1
Cc1cc(N(CCO)CCO)nc(-n2nc(C)cc2C)n1 | -1 | -7 | i | -2
COc1ccc(-n2ncc3c(N4CCCCC4)ncnc32)cc1 | -1 | -13 | + | -2
O=C(O)C/C(=C\c1ccc2c(c1)OCO2)c1nc2ccccc2s1 | 4 | 1 | + | -3
O=C(COC(=O)/C=C/c1cccs1)NC(c1ccccc1)c1ccccc1 | -2 | 150* | i | -2
C[n+]1cccc2cccc([O-])c21 | -9 | . | + | -4
Nc1ncnc2c1ncn2[C@@H]1O[C@H](COP(=O)(O)OP(=O)(O)OP(=O)(O)O)[C@@H](O)[C@H]1O | 8 | . | + | 1
O=C(N/N=C/c1ccc[nH]1)c1ccc(COc2cccc3cccnc23)cc1 | -4 | 6 | + | -7
Cc1ccc2ccc(C(Nc3ccccc3)c3ccccc3)c(O)c2n1 (stereo not given) | . | . | i | .
O=C(NCCN1CCN(c2ccccc2F)CC1)c1cccn2c(=O)c3ccccc3nc12 | 11 | 0 | + | 4
COc1ccc2[nH]c(C(=O)NCCCn3ccnc3)cc2c1 | 8 | -12 | . | -6
O=C(O)CCn1c(-c2ccccc2)cc2ccccc21 | -13 | 9 | + | -3
Cn1c(=O)c(C(=O)NNC(=O)c2ccccc2Cl)c(O)c2ccccc21 | 7 | 88* | i | 2
CC(NC(=O)c1ccc(Br)cc1)c1ccccc1 (stereo not given) | 3 | 70* | i | 12
CC(=O)Nc1ccc2nc3c(=O)n(C)c(=O)n(C)c3nc2c1 | -3 | 5 | + | -10
S=c1[nH]nc(COc2ccc(Cl)cc2Cl)n1-c1ccccc1 | -4 | -7 | i | -12
CNC(=O)CSc1nc2nc(C)cc(C)n2n1 | 8 | 7 | i | -13
CCn1nc(C)c(/C=N/NC(=O)c2ccc3c(c2)c(C)c(C)n3Cc2ccccc2)c1C | -9 | -11 | + | -3
Cc1c(C(=O)Nc2nonc2-c2ccc(F)cc2)oc2ccc(F)cc12 | -2 | 103* | i | -20
COc1ccc2nc(-c3ccccc3)cc(C(=O)OCC(=O)NC3CC3)c2c1 | -7 | . | i | -2
O=C1c2cccc3cccc(c23)C(=O)N1Cc1cccnc1 | -1 | -16 | i | 1
Oc1c(C(c2ccccc2)N2CCOCC2)ccc2ccccc12 (stereo not given) | -14 | . | + | 0
Cc1cc(C)n2nc(C(=O)NCc3ccco3)cc2n1 | 6 | -15 | + | -8
COc1ccc(-c2cc(=O)oc3cc(OC(C)C(=O)NCCCn4ccnc4)ccc23)cc1 (stereo not given) | -7 | 6 | i | -3
COc1ccc(NC(=O)Cn2nnc(C(=O)Nc3ccc(F)c(Cl)c3)c2N)cc1OC | 3 | -2 | i | 4
COC(=O)[C@H](Cc1ccccc1)NC(=O)C1CCN(C(=O)[C@H](C)NS(=O)(=O)c2ccc(C)cc2)CC1 | -26 | 6 | i | 1
O=C1Nc2ccccc2-c2nnnn2C1N1CCCC1 (stereo not given) | . | . | i | .
O=C(c1coc(=O)c(Br)c1)N1CCCc2ccccc21 | -4 | 7 | + | -3
CC(=Nc1ccc(C)cc1C)c1sc2ccccc2c1O | 1 | -20 | + | -5
CN(CC(=O)NC(=O)NC1CCCCC1)CC(=O)Nc1ccccc1C(F)(F)F | -3 | . | i | -10
